Test results taken from the supplement of paper PMC10849652.
About 8,800 targets were measured; listed, in parts, are those with a hit and a random draw of the rest. About 0.5% of all pairs of compound and target were hits.

Columns and labels:
Experiment in all cases: log2 fold change, soluble protein after heating vs DMSO (PISA); higher = thermal stabilisation; K562 lysate, 10 uM; active = over 0.2 and 3.5 SD of the protein, either way, in both replicates (recomputed)
[1] = compound: NCC(=O)Nc1ccc(-n2nc(C(F)(F)F)cc2-c2ccc3c(ccc4ccccc43)c2)cc1
Procedure, shortened: (§1)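 Pellets of K562 cells were dounce-homogenised in PBS pH 7.4 with 1 mM MgCl2, and the crude extract was held at 1 mg/mL protein for a 30 min treatment with 10 μM compound. Aliquots were heated for 3 min over 48°C-58°C and pooled before NP-40 was added to 0.5% at 4°C. The supernatant from 21,000xg for 90 min was quantified by TMTpro 16plex LC-MS/MS with channel sums equalised. Values are reported from duplicates as log-two fold change in thermal stability relative to solvent controls.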

vorinostat = compound: O=C(CCCCCCC(=O)Nc1ccccc1)NO [vorinostat]
Procedure, shortened: as §1

silmitasertib = compound: O=C(O)c1ccc2c(c1)nc(Nc1cccc(Cl)c1)c1ccncc12 [silmitasertib]
Procedure, shortened: as §1

[2] = compound: O=C1NC(=O)C(c2cnc3ccccn23)=C1c1cn2c3c(cc(F)cc13)CN(C(=O)N1CCCCC1)CC2
Procedure, shortened: as §1

entospletinib = compound: c1cn2cc(-c3ccc4cn[nH]c4c3)nc(Nc3ccc(N4CCOCC4)cc3)c2n1 [entospletinib]
Procedure, shortened: as §1

Measured: log2 fold change

CCPG1 isoform 5 (UniProt Q9ULG6)
inactive: [1] -0.022 | vorinostat 0.043 | silmitasertib -0.012 | [2] -0.025 | entospletinib 0

CDK8 (UniProt P49336)
Sequence of UniProt P49336 (P49336 whole entry, looked up): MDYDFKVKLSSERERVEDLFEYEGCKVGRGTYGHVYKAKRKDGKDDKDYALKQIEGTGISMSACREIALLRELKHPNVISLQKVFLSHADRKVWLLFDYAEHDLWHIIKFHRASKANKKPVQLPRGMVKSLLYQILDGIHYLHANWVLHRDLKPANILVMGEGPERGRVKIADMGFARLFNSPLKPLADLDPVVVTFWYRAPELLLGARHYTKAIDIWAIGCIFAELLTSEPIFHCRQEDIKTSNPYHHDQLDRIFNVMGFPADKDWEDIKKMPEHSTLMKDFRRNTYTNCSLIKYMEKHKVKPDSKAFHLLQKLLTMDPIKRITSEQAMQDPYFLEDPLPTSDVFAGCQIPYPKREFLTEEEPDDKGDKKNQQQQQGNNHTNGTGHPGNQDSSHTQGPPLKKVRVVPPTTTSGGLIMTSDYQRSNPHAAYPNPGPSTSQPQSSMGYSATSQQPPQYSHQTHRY
inactive: [1] -0.008 | vorinostat -0.057 | silmitasertib 0.226 | [2] -0.053

CCDC22 (UniProt O60826)
Sequence of UniProt O60826 (O60826 whole entry, looked up): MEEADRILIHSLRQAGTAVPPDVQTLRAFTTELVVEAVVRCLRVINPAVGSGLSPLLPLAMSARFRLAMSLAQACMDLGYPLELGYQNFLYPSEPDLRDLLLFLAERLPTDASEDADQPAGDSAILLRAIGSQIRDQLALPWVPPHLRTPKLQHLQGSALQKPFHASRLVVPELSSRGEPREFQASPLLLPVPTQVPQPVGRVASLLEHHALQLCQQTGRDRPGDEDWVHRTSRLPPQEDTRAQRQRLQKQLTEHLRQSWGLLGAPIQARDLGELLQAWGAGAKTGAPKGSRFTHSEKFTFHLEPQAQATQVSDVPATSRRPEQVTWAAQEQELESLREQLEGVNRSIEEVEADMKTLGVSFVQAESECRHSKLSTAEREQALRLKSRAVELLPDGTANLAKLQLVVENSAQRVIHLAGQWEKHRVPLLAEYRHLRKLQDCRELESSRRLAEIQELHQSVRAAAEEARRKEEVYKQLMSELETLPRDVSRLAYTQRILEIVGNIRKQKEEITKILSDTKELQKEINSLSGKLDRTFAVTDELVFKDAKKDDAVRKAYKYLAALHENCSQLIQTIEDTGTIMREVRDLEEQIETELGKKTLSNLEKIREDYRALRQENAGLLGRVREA
inactive: [1] 0.056 | silmitasertib 0.022 | [2] 0.014 | entospletinib -0.021
active: vorinostat -0.222

ATG4A (UniProt Q8WYN0)
inactive: [1] -0.059 | silmitasertib 0.034 | [2] 0.001 | entospletinib 0.004
active: vorinostat -0.543

CDKN1C (UniProt P49918)
inactive: [1] 0.124 | vorinostat 0.058 | silmitasertib -0.029 | [2] 0.134 | entospletinib 0.048

CCNK isoform 4 (UniProt O75909)
inactive: [1] 0.032 | vorinostat 0.093 | silmitasertib -0.007 | [2] -0.051 | entospletinib -0.002

BTK isoform 2 (UniProt Q06187)
inactive: silmitasertib 0.066 | [2] 0.012 | entospletinib 0.3
active: [1] 0.439 | vorinostat -0.322

CCAR2 (UniProt Q8N163)
active: vorinostat -0.399
inactive: [1] 0.01 | silmitasertib 0.002 | [2] -0.02 | entospletinib 0.02

C3orf33 (UniProt Q6P1S2)
Sequence of UniProt Q6P1S2 (Q6P1S2 whole entry, looked up): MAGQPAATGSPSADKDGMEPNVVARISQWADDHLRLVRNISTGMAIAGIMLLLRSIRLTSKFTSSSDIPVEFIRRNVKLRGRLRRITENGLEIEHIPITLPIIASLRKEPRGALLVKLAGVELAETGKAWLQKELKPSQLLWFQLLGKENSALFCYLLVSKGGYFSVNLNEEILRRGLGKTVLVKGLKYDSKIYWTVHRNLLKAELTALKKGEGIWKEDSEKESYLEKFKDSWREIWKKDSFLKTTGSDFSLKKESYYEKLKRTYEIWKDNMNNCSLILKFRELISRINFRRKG
inactive: [1] -0.085 | vorinostat -0.118 | silmitasertib -0.137 | [2] 0.023

ATP5PF isoform 2 (UniProt P18859)
Sequence of UniProt P18859 (P18859 whole entry, looked up): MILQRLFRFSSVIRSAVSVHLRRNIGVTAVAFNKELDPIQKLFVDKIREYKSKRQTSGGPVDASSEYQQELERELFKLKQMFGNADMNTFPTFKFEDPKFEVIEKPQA
inactive: [1] -0.002 | vorinostat 0.206 | silmitasertib -0.116 | [2] 0.053 | entospletinib -0.003

BCAR1 isoform 6 (UniProt P56945)
inactive: [1] 0.056 | vorinostat -0.032 | silmitasertib 0.002 | [2] -0.004 | entospletinib -0.083

BCKDK (UniProt O14874)
inactive: [1] -0.01 | vorinostat 0.025 | silmitasertib 0.052 | entospletinib -0.053
active: [2] -0.271

CARD9 (UniProt Q9H257)
active: vorinostat -0.217
inactive: [1] 0.008 | silmitasertib 0.011 | [2] 0.014 | entospletinib -0.038

CELF1 isoform 4 (UniProt Q92879)
inactive: [1] 0.065 | silmitasertib 0.019 | [2] 0.022 | entospletinib 0.013
active: vorinostat -0.347

CBX5 (UniProt P45973)
inactive: [1] 0.033 | vorinostat -0.062 | silmitasertib -0.005 | [2] -0.048 | entospletinib 0.014

ATG10 (UniProt Q9H0Y0)
active: vorinostat -0.242
inactive: [1] -0.032 | silmitasertib 0.049 | [2] -0.023 | entospletinib 0.034

CDC7 (UniProt O00311)
Sequence of UniProt O00311 (O00311 whole entry, looked up): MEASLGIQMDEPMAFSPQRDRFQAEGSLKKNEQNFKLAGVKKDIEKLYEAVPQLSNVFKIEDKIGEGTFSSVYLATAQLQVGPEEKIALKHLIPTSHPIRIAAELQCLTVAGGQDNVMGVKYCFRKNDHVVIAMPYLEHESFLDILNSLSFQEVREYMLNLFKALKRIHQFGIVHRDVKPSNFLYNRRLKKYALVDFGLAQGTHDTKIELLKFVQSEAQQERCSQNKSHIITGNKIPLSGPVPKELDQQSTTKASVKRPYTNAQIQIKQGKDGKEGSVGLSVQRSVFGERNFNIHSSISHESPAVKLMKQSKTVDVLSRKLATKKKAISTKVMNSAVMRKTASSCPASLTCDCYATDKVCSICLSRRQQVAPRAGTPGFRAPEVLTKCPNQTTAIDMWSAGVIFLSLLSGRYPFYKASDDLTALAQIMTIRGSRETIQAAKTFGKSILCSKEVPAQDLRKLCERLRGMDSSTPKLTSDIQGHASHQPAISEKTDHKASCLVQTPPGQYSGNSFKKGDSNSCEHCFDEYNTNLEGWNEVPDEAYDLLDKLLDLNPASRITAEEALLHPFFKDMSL
inactive: [1] 0.086 | vorinostat -0.152 | silmitasertib -0.077 | [2] -0.01 | entospletinib 0.007

ATF7IP2 (UniProt Q5U623)
inactive: [1] 0.066 | vorinostat 0.027 | silmitasertib 0.002 | [2] -0.048

CAPNS1 (UniProt K7ES78)
inactive: [1] -0.234 | vorinostat -0.011 | silmitasertib -0.037 | [2] 0.141

CAMKK1 isoform 2 (UniProt Q8N5S9)
inactive: [1] 0.006 | vorinostat -0.255 | silmitasertib 0.072 | [2] -0.007 | entospletinib -0.078

C3 (UniProt P01024)
inactive: [1] 0.024 | vorinostat -0.098 | silmitasertib 0.008 | [2] 0.062 | entospletinib -0.036

CHD9 (UniProt Q3L8U1)
inactive: [1] -0.018 | vorinostat -0.111 | silmitasertib 0.075 | [2] -0.012

C12orf45 (UniProt Q8N5I9)
Sequence of UniProt Q8N5I9 (Q8N5I9 whole entry, looked up): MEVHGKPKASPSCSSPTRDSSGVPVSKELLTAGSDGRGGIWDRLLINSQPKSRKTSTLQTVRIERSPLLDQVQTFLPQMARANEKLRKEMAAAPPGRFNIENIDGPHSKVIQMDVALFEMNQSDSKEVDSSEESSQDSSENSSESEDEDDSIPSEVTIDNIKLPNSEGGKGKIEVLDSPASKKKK
inactive: [1] 0.063 | vorinostat 0.012 | silmitasertib -0.059 | [2] -0.027 | entospletinib 0

CCDC186 (UniProt Q7Z3E2)
inactive: [1] 0.052 | vorinostat 0.005 | silmitasertib 0.057 | [2] 0.012 | entospletinib -0.01

BRAF (UniProt P15056)
inactive: [1] -0.001 | vorinostat -0.339 | silmitasertib 0.061 | [2] -0.008 | entospletinib 0.037

BORCS5 (UniProt Q969J3)
inactive: [1] -0.061 | vorinostat 0.136 | silmitasertib 0.008 | [2] 0.026 | entospletinib -0.115

CANX (UniProt D6RHJ3)
inactive: [1] 0.012

CAMK2B (UniProt Q13554)
inactive: [1] 0.014 | vorinostat -0.133 | silmitasertib -0.017 | [2] 0.056 | entospletinib -0.02

CCDC51 (UniProt Q96ER9)
inactive: [1] 0.002 | vorinostat 0.153 | silmitasertib 0.011 | [2] 0.015 | entospletinib -0.046

BRD4 (UniProt O60885)
inactive: [1] 0.01 | vorinostat -0.115 | silmitasertib -0.011 | [2] -0.02 | entospletinib -0.028

ATAD1 (UniProt Q8NBU5)
inactive: [1] -0.047 | silmitasertib 0.021 | [2] 0.002 | entospletinib 0.008
active: vorinostat -0.617

CDK5 (UniProt Q00535)
Sequence of UniProt Q00535 (Q00535 whole entry, looked up): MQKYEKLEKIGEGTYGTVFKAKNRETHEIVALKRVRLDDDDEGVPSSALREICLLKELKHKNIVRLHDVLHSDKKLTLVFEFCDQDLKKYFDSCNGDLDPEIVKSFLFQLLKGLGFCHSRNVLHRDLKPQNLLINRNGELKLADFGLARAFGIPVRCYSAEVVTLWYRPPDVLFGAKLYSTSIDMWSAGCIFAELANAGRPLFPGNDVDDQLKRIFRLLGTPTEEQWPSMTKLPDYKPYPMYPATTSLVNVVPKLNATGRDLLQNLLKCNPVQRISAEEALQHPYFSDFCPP
active: silmitasertib 0.855
inactive: [1] -0.036 | vorinostat -0.232 | [2] 0.179 | entospletinib 0.036

CDKN1B (UniProt P46527)
Sequence of UniProt P46527 (P46527 whole entry, looked up): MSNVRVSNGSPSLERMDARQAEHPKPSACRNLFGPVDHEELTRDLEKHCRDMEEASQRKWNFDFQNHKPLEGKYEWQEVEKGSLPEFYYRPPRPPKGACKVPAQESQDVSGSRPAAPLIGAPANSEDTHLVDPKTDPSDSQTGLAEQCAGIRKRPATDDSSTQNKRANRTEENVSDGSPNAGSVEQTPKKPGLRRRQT
inactive: [1] 0.062 | vorinostat -0.011 | silmitasertib 0.048 | [2] -0.067 | entospletinib -0.028

CDK5RAP1 (UniProt Q96SZ6)
inactive: [1] 0.011 | vorinostat 0.036 | silmitasertib -0.07 | [2] 0.016 | entospletinib 0.029

CHD3 isoform 3 (UniProt Q12873)
active: vorinostat -0.316
inactive: [1] 0.022 | silmitasertib 0.032 | [2] -0.004 | entospletinib 0.002

CCDC25 (UniProt Q86WR0)
inactive: [1] 0.025 | vorinostat 0.025 | silmitasertib -0.032 | [2] -0.011 | entospletinib 0.009

CDC42BPA isoform 6 (UniProt Q5VT25)
active: vorinostat -0.224
inactive: [1] -0.008 | silmitasertib 0.018 | [2] 0.001 | entospletinib 0

BCKDHB (UniProt P21953)
inactive: [1] 0.055 | silmitasertib 0.076 | [2] 0.072 | entospletinib -0.123
active: vorinostat -0.275

CDC42EP4 (UniProt Q9H3Q1)
Sequence of UniProt Q9H3Q1 (Q9H3Q1 whole entry, looked up): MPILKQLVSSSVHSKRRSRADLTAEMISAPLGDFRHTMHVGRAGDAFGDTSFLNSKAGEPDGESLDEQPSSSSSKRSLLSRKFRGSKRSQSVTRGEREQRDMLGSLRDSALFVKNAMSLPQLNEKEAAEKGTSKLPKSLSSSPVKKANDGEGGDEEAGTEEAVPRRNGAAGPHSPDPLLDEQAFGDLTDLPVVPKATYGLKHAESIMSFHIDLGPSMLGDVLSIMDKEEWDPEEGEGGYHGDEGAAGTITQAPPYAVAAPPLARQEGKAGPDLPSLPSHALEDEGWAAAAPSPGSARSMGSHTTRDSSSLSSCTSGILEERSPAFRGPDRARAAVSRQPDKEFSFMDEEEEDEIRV
inactive: [1] 0 | vorinostat 0.018 | silmitasertib -0.074 | [2] 0.021 | entospletinib 0.051

CAPNS1 (UniProt P04632)
inactive: [1] -0.08 | vorinostat 0.07 | silmitasertib -0.007 | [2] -0.039 | entospletinib 0.033

CDK17 isoform 2 (UniProt Q00537)
Sequence of UniProt Q00537 (Q00537 whole entry, looked up): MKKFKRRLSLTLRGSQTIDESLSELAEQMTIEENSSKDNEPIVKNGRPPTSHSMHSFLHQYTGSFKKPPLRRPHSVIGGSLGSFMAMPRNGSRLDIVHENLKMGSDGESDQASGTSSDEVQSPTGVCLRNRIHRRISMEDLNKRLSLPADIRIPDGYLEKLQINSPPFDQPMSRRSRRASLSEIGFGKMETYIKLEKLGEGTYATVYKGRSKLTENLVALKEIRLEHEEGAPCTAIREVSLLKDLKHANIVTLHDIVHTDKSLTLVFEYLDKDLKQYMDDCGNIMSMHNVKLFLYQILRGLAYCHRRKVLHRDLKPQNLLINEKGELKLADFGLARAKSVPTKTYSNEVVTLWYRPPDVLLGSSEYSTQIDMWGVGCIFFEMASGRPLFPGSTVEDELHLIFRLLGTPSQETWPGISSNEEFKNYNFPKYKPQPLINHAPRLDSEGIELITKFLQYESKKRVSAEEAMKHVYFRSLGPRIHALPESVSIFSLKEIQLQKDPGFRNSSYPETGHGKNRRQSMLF
active: silmitasertib 0.565
inactive: [1] 0.01 | vorinostat 0.174 | [2] 0.103 | entospletinib -0.162

CARS isoform 3 (UniProt P49589)
inactive: [1] 0.018 | silmitasertib 0.018 | [2] -0.049 | entospletinib 0.008
active: vorinostat -0.254

CDK9 isoform 2 (UniProt P50750)
inactive: [1] 0.081 | vorinostat -0.198 | silmitasertib 0.164 | [2] 0.402 | entospletinib 0.038

CEP41 (UniProt Q9BYV8)
inactive: [1] 0.002 | silmitasertib -0.026 | [2] -0.152 | entospletinib -0.017
active: vorinostat -0.558

BAG4 (UniProt O95429)
Sequence of UniProt O95429 (O95429 whole entry, looked up): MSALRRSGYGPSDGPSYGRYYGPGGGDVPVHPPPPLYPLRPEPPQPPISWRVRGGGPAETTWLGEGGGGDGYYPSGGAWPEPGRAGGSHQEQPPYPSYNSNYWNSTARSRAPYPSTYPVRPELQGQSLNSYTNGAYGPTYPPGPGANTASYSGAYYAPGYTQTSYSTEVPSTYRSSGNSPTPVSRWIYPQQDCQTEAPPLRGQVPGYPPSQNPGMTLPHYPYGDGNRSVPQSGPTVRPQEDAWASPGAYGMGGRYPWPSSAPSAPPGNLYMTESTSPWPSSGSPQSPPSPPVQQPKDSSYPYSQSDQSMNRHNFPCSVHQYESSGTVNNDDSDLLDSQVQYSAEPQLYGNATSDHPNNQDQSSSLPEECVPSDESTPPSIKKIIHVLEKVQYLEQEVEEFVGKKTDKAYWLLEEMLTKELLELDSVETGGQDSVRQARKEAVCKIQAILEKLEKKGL
inactive: [1] -0.013 | vorinostat 0.03 | silmitasertib -0.067 | [2] -0.025 | entospletinib 0.007

CCNYL1 (UniProt Q8N7R7)
Sequence of UniProt Q8N7R7 (Q8N7R7 whole entry, looked up): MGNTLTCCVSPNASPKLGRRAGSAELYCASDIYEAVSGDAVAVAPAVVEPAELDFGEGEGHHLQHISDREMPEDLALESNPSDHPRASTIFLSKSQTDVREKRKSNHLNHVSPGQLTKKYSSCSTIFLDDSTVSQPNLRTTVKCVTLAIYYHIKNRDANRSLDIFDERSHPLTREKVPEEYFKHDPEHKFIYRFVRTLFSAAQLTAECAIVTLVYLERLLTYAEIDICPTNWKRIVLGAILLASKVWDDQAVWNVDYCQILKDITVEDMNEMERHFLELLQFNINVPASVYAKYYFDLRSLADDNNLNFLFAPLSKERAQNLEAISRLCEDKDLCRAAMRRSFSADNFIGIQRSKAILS
active: vorinostat -0.674
inactive: [1] -0.013 | silmitasertib 0.079 | [2] 0.019 | entospletinib -0.005

CHD5 (UniProt Q8TDI0)
active: vorinostat -0.261
inactive: [1] 0.059 | silmitasertib 0.007 | [2] 0.042 | entospletinib 0.025

ATP11A (UniProt P98196)
active: vorinostat -0.265
inactive: [1] 0.168 | silmitasertib 0.106 | [2] 0.009 | entospletinib -0.054

ATP6V0A2 (UniProt Q9Y487)
inactive: [1] -0.033 | vorinostat 0.127 | silmitasertib -0.016 | [2] -0.021 | entospletinib 0.012

BUD23 isoform 3 (UniProt O43709)
Sequence of UniProt O43709 (O43709 whole entry, looked up): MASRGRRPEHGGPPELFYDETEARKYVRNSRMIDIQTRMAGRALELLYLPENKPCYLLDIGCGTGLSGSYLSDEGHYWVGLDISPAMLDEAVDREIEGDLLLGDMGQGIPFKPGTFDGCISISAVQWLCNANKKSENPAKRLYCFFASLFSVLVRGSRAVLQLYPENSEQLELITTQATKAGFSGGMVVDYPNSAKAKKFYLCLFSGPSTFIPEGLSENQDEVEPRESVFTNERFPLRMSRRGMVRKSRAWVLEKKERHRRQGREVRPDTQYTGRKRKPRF
inactive: [1] 0.007 | vorinostat 0.014 | silmitasertib -0.07 | [2] -0.021 | entospletinib 0.055

CDK2 (UniProt P24941)
inactive: [1] -0.02 | vorinostat 0.006 | silmitasertib 0.248 | [2] 0.202 | entospletinib 0.039

CBR1 (UniProt P16152)
active: vorinostat -0.377
inactive: [1] -0.01 | silmitasertib -0.024 | [2] 0.033 | entospletinib 0.006

ATAD3B (UniProt Q5T9A4)
inactive: [1] -0.128 | vorinostat 0.132 | silmitasertib 0.015 | [2] -0.057 | entospletinib 0.012

CARHSP1 (UniProt Q9Y2V2)
Sequence of UniProt Q9Y2V2 (Q9Y2V2 whole entry, looked up): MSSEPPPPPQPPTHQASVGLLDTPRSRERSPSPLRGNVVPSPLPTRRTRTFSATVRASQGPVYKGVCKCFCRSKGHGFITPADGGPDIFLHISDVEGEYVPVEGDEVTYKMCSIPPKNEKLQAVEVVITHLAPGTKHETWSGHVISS
inactive: [1] 0.045 | vorinostat 0.052 | silmitasertib -0.006 | [2] 0.056 | entospletinib -0.049
